# Measured values taken from the supplement of paper PMC12282887.
# ± gives the standard deviation of the averaged measurements.
# Tested on: E. coli BW25113 marRABp lux reporter
# Assay: promoter activity interaction Z-score (Lux/OD deviation from empty-vector control); higher = stronger promoter induction by the compound
# Experimental: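 E. coli BW25113 (wild type or ΔmarA/ΔsoxS/Δrob) carrying pTU175 luxCDABE promoter reporters was grown in LB in 384-well plates at 37°C with each of 94 compounds at 4 two-fold concentrations, in biological duplicates. Luminescence and OD600 were read every 30 min for 12 h and integrated as AUC over 8 h (0-8 h WT, 1-9 h mutants). Lux AUC was divided by OD AUC; the interaction score is the residual of a Huber robust fit of each promoter against the empty-vector control, then Z-transformed per promoter.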
smiles,measurement,setting,value
NC(N)=S [Thiourea],promoter activity interaction Z-score,"4.8 µg/ml, genetic background: wild type",-0.23 ± 0.42
same,promoter activity interaction Z-score,"4.8 µg/ml, genetic background: ΔmarA",-0.11 ± 0.25
same,promoter activity interaction Z-score,"4.8 µg/ml, genetic background: Δrob",-0.246 ± 0.076
same,promoter activity interaction Z-score,"4.8 µg/ml, genetic background: ΔsoxS",-0.231 ± 0.24
same,promoter activity interaction Z-score,"9.5 µg/ml, genetic background: wild type",-0.161 ± 0.13
same,promoter activity interaction Z-score,"9.5 µg/ml, genetic background: ΔmarA",0.055 ± 0.11
same,promoter activity interaction Z-score,"9.5 µg/ml, genetic background: Δrob",-0.0456 ± 0.0082
same,promoter activity interaction Z-score,"9.5 µg/ml, genetic background: ΔsoxS",-0.157 ± 0.14
same,promoter activity interaction Z-score,"19 µg/ml, genetic background: wild type",-0.209 ± 0.12
same,promoter activity interaction Z-score,"19 µg/ml, genetic background: ΔmarA",-0.407 ± 0.02
same,promoter activity interaction Z-score,"19 µg/ml, genetic background: Δrob",-0.154 ± 0.11
same,promoter activity interaction Z-score,"19 µg/ml, genetic background: ΔsoxS",-0.149 ± 0.038
same,promoter activity interaction Z-score,"38.1 µg/ml, genetic background: wild type",-0.45 ± 0.34
same,promoter activity interaction Z-score,"38.1 µg/ml, genetic background: ΔmarA",-0.162 ± 0.17
same,promoter activity interaction Z-score,"38.1 µg/ml, genetic background: Δrob",-0.0285 ± 0.12
same,promoter activity interaction Z-score,"38.1 µg/ml, genetic background: ΔsoxS",-0.0935 ± 0.032
Cn1c(=O)[nH]c2[nH]c(=O)[nH]c2c1=O [1-Methyluric acid],promoter activity interaction Z-score,"11.4 µg/ml, genetic background: wild type",0.0849 ± 0.054
same,promoter activity interaction Z-score,"11.4 µg/ml, genetic background: ΔmarA",-0.0996 ± 0.1
same,promoter activity interaction Z-score,"11.4 µg/ml, genetic background: Δrob",-0.0237 ± 0.035
same,promoter activity interaction Z-score,"11.4 µg/ml, genetic background: ΔsoxS",-0.145 ± 0.068
same,promoter activity interaction Z-score,"22.8 µg/ml, genetic background: wild type",-0.0689 ± 0.41
same,promoter activity interaction Z-score,"22.8 µg/ml, genetic background: ΔmarA",-0.0515 ± 0.28
same,promoter activity interaction Z-score,"22.8 µg/ml, genetic background: Δrob",-0.217 ± 0.19
same,promoter activity interaction Z-score,"22.8 µg/ml, genetic background: ΔsoxS",-0.242 ± 0.1
same,promoter activity interaction Z-score,"45.5 µg/ml, genetic background: wild type",-0.206 ± 0.59
same,promoter activity interaction Z-score,"45.5 µg/ml, genetic background: ΔmarA",-0.417 ± 0.023
same,promoter activity interaction Z-score,"45.5 µg/ml, genetic background: Δrob",-0.419 ± 0.29
same,promoter activity interaction Z-score,"45.5 µg/ml, genetic background: ΔsoxS",-0.415 ± 0.043
same,promoter activity interaction Z-score,"91.1 µg/ml, genetic background: wild type",-0.367 ± 0.052
same,promoter activity interaction Z-score,"91.1 µg/ml, genetic background: ΔmarA",0.16 ± 0.19
same,promoter activity interaction Z-score,"91.1 µg/ml, genetic background: Δrob",-0.423 ± 0.058
same,promoter activity interaction Z-score,"91.1 µg/ml, genetic background: ΔsoxS",-0.211 ± 0.17
O=c1c(O)c(-c2ccc(O)c(O)c2)oc2cc(O)cc(O)c12 [Quercetin],promoter activity interaction Z-score,"18.9 µg/ml, genetic background: wild type",0.0379 ± 0.17
same,promoter activity interaction Z-score,"18.9 µg/ml, genetic background: ΔmarA",-0.192 ± 0.25
same,promoter activity interaction Z-score,"18.9 µg/ml, genetic background: Δrob",-0.164 ± 0.21
same,promoter activity interaction Z-score,"18.9 µg/ml, genetic background: ΔsoxS",0.203 ± 0.51
same,promoter activity interaction Z-score,"37.8 µg/ml, genetic background: wild type",0.341 ± 0.79
same,promoter activity interaction Z-score,"37.8 µg/ml, genetic background: ΔmarA",0.116 ± 0.59
same,promoter activity interaction Z-score,"37.8 µg/ml, genetic background: Δrob",0.248 ± 0.078
same,promoter activity interaction Z-score,"37.8 µg/ml, genetic background: ΔsoxS",0.179 ± 0.43
same,promoter activity interaction Z-score,"75.6 µg/ml, genetic background: wild type",0.82 ± 0.64
same,promoter activity interaction Z-score,"75.6 µg/ml, genetic background: ΔmarA",0.9 ± 0.12
same,promoter activity interaction Z-score,"75.6 µg/ml, genetic background: Δrob",-0.0348 ± 0.087
same,promoter activity interaction Z-score,"75.6 µg/ml, genetic background: ΔsoxS",0.129 ± 0.45
same,promoter activity interaction Z-score,"151.1 µg/ml, genetic background: wild type",1.13 ± 0.91
same,promoter activity interaction Z-score,"151.1 µg/ml, genetic background: ΔmarA",0.91 ± 0.61
same,promoter activity interaction Z-score,"151.1 µg/ml, genetic background: Δrob",0.867 ± 0.51
same,promoter activity interaction Z-score,"151.1 µg/ml, genetic background: ΔsoxS",0.0221 ± 0.045
